From PubChem
TIM10 inh – TIM10 yeast growth inhibition | 1.4% of 330,000 active | S. cerevisiae TIM10 strain growth, BacTiter-Glo luminescence, 24 h | inhibition, % at 10 µM;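 active means inhibition of 40% or more at the single tested concentration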;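 further: wild-type TIM10 isogenic control strain grown at permissive 25 °C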
tim23-1 inh – growth inhibitors of tim23-1 mutant yeast; S. cerevisiae tim23-1 growth, BacTiter-Glo luminescence, 24 h; inhibition, % at 20 µM; 1.3% of 330,000 active;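 active means growth inhibition of the mutant yeast at or above 50%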;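 further: temperature-sensitive mutant grown at 25 °C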
tim10-1 inh – inhibits growth of tim10-1 mutant yeast; S. cerevisiae tim10-1 ts strain growth, BacTiter-Glo, 24 h; inhibition, % at 20 µM; 2.2% of 330,000 active;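 active means inhibition of at least 40%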;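 further: mutant grown at 25 °C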
NLRP3 yeast inh – inhibitors of NALP3 inflammasome in yeast. AID 2825. Yeast reconstituted NLRP3/ASC/caspase-1, beta-gal luminescence, 24 h. inhibition, % at 10 µM. 0.39% of 330,000 active;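 active means inhibition of 50% or more; inactive means inhibition below 50%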
NALP1 inh – inhibitors of NALP1 inflammasome in yeast; S. cerevisiae NALP1/ASC/caspase-1 growth, X-gal OD620, 72 h; inhibition, % at 10 µM; 0.61% of 280,000 active; in the data active means inhibition mostly above about 24%, no sharp cut-off; inactive means mostly below about 32%
V-ATPase pH – regulators of yeast V-ATPase proton transport; S. cerevisiae, pHLuorin cytosolic pH fluorescence; 0.37% of 350,000 active; response, % at 10 µM; in the data active means response mostly above about 7.3%, no sharp cut-off; inactive means mostly below about 5.4%; further: actives read high
tim10-1 conf – tim10-1 yeast growth inhibition, confirmed. shares compounds with tim10-1 inh. S. cerevisiae tim10-1 ts strain growth, BacTiter-Glo, 24 h. inhibition, % at 20 µM. 56% of 7,400 active;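 active means inhibition of yeast growth at or above a set limit in either of two repeat tests at 20 µM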;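 further: tim10-1 mutant grown at permissive 25 °C to find synthetic lethal compounds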
A number is an active result. Most compounds without a hit are left out; they make up all but 4.2% or so of the library.

How did CN(C)C1(c2nnnn2CCOC(=O)Nc2ccc(Cl)cc2)CCCCC1 do in these assays?
TIM10 inh: inactive; tim23-1 inh: inactive; tim10-1 inh: 40.9; NLRP3 yeast inh: inactive; NALP1 inh: inactive; V-ATPase pH: inactive; tim10-1 conf: 37.0

How did Cc1ccc(-c2cc(-c3ccc(C)cc3)[n+](-c3ccccc3)c(-c3ccc(C)cc3)c2)cc1 do in these assays?
TIM10 inh: inactive; tim23-1 inh: inactive; tim10-1 inh: 42.7; NLRP3 yeast inh: inactive; V-ATPase pH: inactive; tim10-1 conf: inactive

What do the screens show for `O=C(O)c1ccccc1-c1ccc(C=C2C(=O)N(c3ccccc3)C(=S)N(c3ccccc3)C2=O)o1`?
TIM10 inh: inactive; tim23-1 inh: inactive; tim10-1 inh: 43.0; NLRP3 yeast inh: inactive; NALP1 inh: inactive; V-ATPase pH: inactive; tim10-1 conf: 38.7

Results for CN(C)c1ccc(-[n+]2c(-c3ccccc3)cc(-c3ccccc3)cc2-c2ccccc2)cc1 ?
TIM10 inh: inactive; tim23-1 inh: inactive; tim10-1 inh: 51.8; NLRP3 yeast inh: inactive; NALP1 inh: inactive; V-ATPase pH: inactive; tim10-1 conf: 37.2

Results for O=C(c1ccc2c(c1)N(Cc1ccc(F)cc1)CCS2)N1CCC2(CC1)OCCO2 ?
TIM10 inh: inactive; tim23-1 inh: inactive; tim10-1 inh: 40.3; NLRP3 yeast inh: inactive; NALP1 inh: inactive; V-ATPase pH: inactive; tim10-1 conf: inactive

How did c1ccc(-c2cc(-c3ccccc3)[n+](-c3ccccc3)c(-c3ccccc3)c2)cc1 do in these assays?
TIM10 inh: inactive; tim23-1 inh: inactive; tim10-1 inh: inactive; NLRP3 yeast inh: inactive; V-ATPase pH: inactive

How did O=C(Nc1ccc(C(F)(F)F)cc1)c1cccn(Cc2ccc3c(c2)OC(F)(F)O3)c1=O do in these assays?
TIM10 inh: inactive; tim23-1 inh: inactive; tim10-1 inh: 45.8; NLRP3 yeast inh: inactive; NALP1 inh: inactive; V-ATPase pH: inactive; tim10-1 conf: inactive

How did CCC(=NCCc1ccccc1)c1c(O)n(C)c(=O)n(C)c1=O do in these assays?
TIM10 inh: inactive; tim23-1 inh: inactive; tim10-1 inh: inactive; NLRP3 yeast inh: inactive; V-ATPase pH: inactive

How did CCOC(=O)N(c1ccccc1)P1(=S)OCC(C)O1 (centres undefined) do in these assays?
TIM10 inh: inactive; tim23-1 inh: inactive; tim10-1 inh: 50.0; NLRP3 yeast inh: inactive; NALP1 inh: inactive; V-ATPase pH: inactive; tim10-1 conf: inactive

Results for CC(C)(C)n1cc(C(=O)c2ccccc2)cc1-c1ccccc1 ?
TIM10 inh: inactive; tim23-1 inh: inactive; tim10-1 inh: inactive; NLRP3 yeast inh: inactive; NALP1 inh: inactive; V-ATPase pH: inactive

What do the screens show for `CN(C)C(=O)Oc1ccc2c(c1)O/C(=C\c1cccc(Cl)c1)C2=O`?
TIM10 inh: inactive; tim23-1 inh: inactive; tim10-1 inh: 40.7; NLRP3 yeast inh: inactive; NALP1 inh: inactive; V-ATPase pH: inactive; tim10-1 conf: 31.8

Results for Cc1cc(C=C2C(=O)N(C)C(=S)N(C)C2=O)c(C)n1C1CCCC1 ?
TIM10 inh: inactive; tim23-1 inh: inactive; tim10-1 inh: 46.7; NLRP3 yeast inh: inactive; NALP1 inh: inactive; V-ATPase pH: inactive; tim10-1 conf: inactive

Results for Cc1ccc(CN2CCSc3ccc(C(=O)N4CCC5(CC4)OCCO5)cc32)cc1 ?
TIM10 inh: inactive; tim23-1 inh: inactive; tim10-1 inh: 45.5; NLRP3 yeast inh: inactive; NALP1 inh: inactive; V-ATPase pH: inactive; tim10-1 conf: inactive

Results for COc1ccc(C(O)(c2ccccc2)c2ccncc2)cc1 (centres undefined) ?
V-ATPase pH: inactive

What do the screens show for `CCOC(=O)N(c1ccccc1)P1(=S)OCCO1`?
TIM10 inh: inactive; tim23-1 inh: inactive; tim10-1 inh: inactive; NLRP3 yeast inh: inactive; NALP1 inh: inactive; V-ATPase pH: inactive

Results for CC(C)(O)[C@H]1O[C@H]2CC[C@@]3(C)[C@@](O)(CC[C@H]4Cc5c([nH]c6ccccc56)[C@@]43C)C2=CC1=O ?
TIM10 inh: inactive; tim23-1 inh: inactive; tim10-1 inh: 47.3; NLRP3 yeast inh: inactive; NALP1 inh: inactive; tim10-1 conf: 41.0

Results for O=C(c1ccc2c(c1)ncn2-c1ccc(F)cc1F)N1CCC2(CC1)OCCO2 ?
TIM10 inh: inactive; tim23-1 inh: inactive; tim10-1 inh: inactive; NLRP3 yeast inh: inactive; NALP1 inh: inactive; V-ATPase pH: inactive
